Screening data (PubChem BioAssay)
PKD1 kinase inh = inhibitors of human PKD1 kinase, biochemical, fluorescence polarization; Serine/threonine-protein kinase D1 (Homo sapiens), Q15139; PKD1 kinase fluorescence polarization assay; inhibition, % (test concentration not listed); actives 0.056% (n = 200,000); AID 797, 2007
HDAC3 inhib = HDAC3 deacetylase inhibitors, primary screen, biochemical, fluorescence, cell-free homogeneous; recombinant HDAC3, fluorogenic peptide/trypsin coupled; AID 2718, 2010; Histone deacetylase 3 (Homo sapiens), O15379; actives 0.15% (n = 320,000); inhibition, % at 8.3 µM; in the data active means inhibition above about 26%, passing the limit was not always enough; inconclusive means no clear call, values can overlap the other calls
LANA-H2B inh = blockers of LANA interaction with H2A/H2B – biochemical, FP readout, HTS, primary screen; inhibition, % (test concentration not listed); cell-free LANA-H2A/H2B peptide, fluorescence polarization; actives 0.6% (n = 320,000); in the data active means inhibition mostly above about 10%, no sharp cut-off; inactive means mostly below about 6.7%
GRK2 inh = compounds blocking aptamer binding on GRK2 – biochemical, human GRK2, bead flow cytometry, HTS, primary screen; AID 488847, 2010; FAM-aptamer displacement from GRK2; inhibition of aptamer binding, % at 10 µM; actives 0.59% (n = 330,000);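 active means inhibition of aptamer binding above 40%, roughly 3 SD of noise, on plates passing a quality check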;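 further: median bead fluorescence of bound FAM aptamer so fluorescent compounds give negative values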
Pemphigus Ab inh = inhibitors of pemphigus antibody binding to DSG3, primary screen, biochemical, bead-based, flow cytometry, scFv-GFP | DSG3-coupled beads, scFv-anti-DSG3-GFP binding; stronger effect = lower value | binding (percent of control), % at 10 µM | actives 0.48% (n = 310,000) | AID 588358, 2011;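 active means binding more than 3 SD below its plate's average and above zero; inconclusive means below that plate limit but binding exactly zero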;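 further: hits lower antibody fragment binding to DSG3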
VLA-4 inh = inhibition in human VLA-4 binding assay, primary screen, VLA-4 allosteric modulator project, MLPCN library, flow cytometry, VLA-4 expressing cells; ligand binding flow cytometry; inhibition, % (about 7 µM as worked out from the volumes in the protocol); actives 0.2% (n = 330,000)
* = called active by the depositor; ? = inconclusive; . = no result given. Most compounds without a hit are left out; they make up all but 1.8% or so of the library. Unless noted, no stated cut-off is given here; in the data, active means inhibition above about 50%; inactive means the rest.

SMILES	PKD1 kinase inh	HDAC3 inhib	LANA-H2B inh	GRK2 inh	Pemphigus Ab inh	VLA-4 inh
Cc1ccc(NC(=O)C2CCCN2S(=O)(=O)c2ccc3c(c2)n(C)c(=O)c(=O)n3C)c(C)c1 (centres undefined)	.	.	-2	0	95	8
NC(=O)Cn1c(O)c(N=NC(=O)CNC(=O)/C=C/c2ccccc2)c2ccccc21	.	-2	23*	0	124	9
COc1ccc(CC(=O)N/N=C/c2ccc(-c3cccc(C(=O)O)c3)o2)cc1OC	.	4	8.8*	2	88	-10
O=C(NC1=NCCS1)c1ccc(OCC2CCCO2)cc1 (centres undefined)	16	-8	-2	0	99	4
Fc1ccc(COc2ccc(C(=S)N3CCCC3)cc2)cc1	.	0	22*	0	111	3
COc1ccc(NC(=O)CCS(=O)(=O)c2ccc(OC)cc2)cc1	0	-2	-1	0	.	7
CCC1CSC(Nc2ccc(C(=O)/C=C/c3ccc(Br)cc3)cc2)=N1 (centres undefined)	2	5	14	0	89	40
Cc1ccc(NC(=O)Cn2c(O)c(N=NC(N)=S)c3ccccc32)cc1	.	-4	-5	1	90	-4
Cc1nn(C2CCS(=O)(=O)C2)c(C)c1CN(C)C(=O)c1ccc(F)cc1 (centres undefined)	.	.	.	.	104	.
O=C(CCc1nnc(CCC2CCCCC2)o1)NCCn1cccn1	3	1	15*	0	101	3
CC(=O)c1cccc(OCC(=O)N(C)CC(=O)NCc2ccco2)c1	.	-1	-9	86*	53	15
COc1ccccc1CNC(=O)CCNS(=O)(=O)c1cc(Br)cnc1N	.	-1	3	0	.	-12
Cc1cccc(C)c1NC(=O)CNC(=O)CCCN1C(=O)c2cccc3cccc(c23)C1=O	.	3	1	3	102	26
C=CCOC(=O)C1=C(C)NC(SCC(N)=O)=C(C#N)C1c1cccs1 (centres undefined)	-12	-1	-9	1	18*	3
CC(=O)N1N=C(c2cccs2)CC1c1ccc(C)o1 (centres undefined)	-5	10	36*	0	92	1
CCOc1ccc(C(=S)N2CCCC2)cc1OCC	.	3	-2	2	108	0
O=C1OC(COc2ccc(Br)cc2)CN1c1ccccc1 (centres undefined)	.	3	-3	0	81*	-1
CC(C)(C)SCCNC(=O)CN(c1ccccc1)S(=O)(=O)c1ccc(F)cc1	-3	-2	-1	5	5.2*	-21
CNC(=O)c1cc(C(=O)c2ccc(Cl)cc2)c(Br)[nH]1	.	-3	-6	0	101	8
CCCOc1ccc(C(=O)CCC(=O)OCC(=O)Nc2ccc(OCC)cc2)cc1	.	.	0	85*	.	0
COc1ccc(O)c(C(=O)c2cnn(C(=O)c3cccc(N(C)C)c3)c2)c1	.	30*	-2	1	99	-4
C=CC[C@H](CC(=O)N(CCO)Cc1ccccc1)C(=O)N[C@@H](COC(=O)[C@@H](CC=C)Cc1ccc(F)cc1)Cc1c[nH]c2ccccc12	.	39*	.	0	97	15
CCOC(=O)c1cnc2cc(-c3ccc(C)cc3)nn2c1C	.	.	.	.	94	.
O=C(/C=C/c1cccc(Cl)c1Cl)OCC(=O)N1CCOCC1	.	.	.	.	100	.
COc1ccccc1NS(=O)(=O)c1cccc(NC(=O)c2cc3ccccc3oc2=O)c1	3	0	2	2	78*	9
SMILES	PKD1 kinase inh	HDAC3 inhib	LANA-H2B inh	GRK2 inh	Pemphigus Ab inh	VLA-4 inh
CCOC(=O)C1=C(C)NC(C)=C(C(=O)OCC)C1C(=O)OCC(N)=O	-8	-4	-1	1	121	7
CCc1cc(-c2[nH]ncc2-c2ccc3c(c2)OCO3)c(O)cc1O	-2	0	-8.4*	1	100	18
N=C1C(=O)OCC1c1ccccc1NC(=O)Nc1ccccc1 (centres undefined)	-5	-3	0	3	92	0
COc1cccc(NC(=O)CN2C(=O)COc3ccc(S(=O)(=O)N4CCOCC4)cc32)c1	.	2	3	3	104	17
O=C(NCC1COc2ccccc2O1)C1CCN(S(=O)(=O)c2ccccc2)CC1 (centres undefined)	.	-6	-1	1	.	-1
C/C(=N\NC(=O)c1ccccc1O)c1ccc(NC(=O)Cc2ccccc2)cc1	.	-2	0	0	99	5
